Most compounds without a hit are left out; they make up all but 9.3% or so of the library.
FMDV inh – blocks foot and mouth disease virus. FMDV antiviral cell-based qHTS. Potency, µM (titrated, usually from 57.9 µM), most hits filed as inhibitors. actives 1.2% (n = 410,000); calls by dose curve; tested in HEK293T cells; also: read-out not given here; nearly all actives have a fitted effect of over 45% in size
Vaccinia Venus – vaccinia inhibition (Venus reporter) | Vaccinia virus Venus reporter expression, fluorescence | Potency, µM (doses to about 36.5 µM), usual class: inhibitors | actives 0.46% (n = 330,000) | AID 720580; calls by dose curve; tested in A549 cells; also: nearly all actives have a fitted effect of over 30% in size
VACV mCherry inh – vaccinia inhibition (mCherry reporter). Vaccinia virus mCherry reporter infection, fluorescence. actives 0.63% (n = 310,000). Potency, µM (titrated, usually from 36.5 µM), most hits filed as inhibitors; calls by dose curve; tested in A549 cells; also: nearly all actives have a fitted effect of over 35% in size
HCMV antiviral – human cytomegalovirus inhibition; HFF cells, HCMV-luciferase reporter, 72 h; hits give low values; activity change, negative = inhibition, % at 57.5 µM; actives 4.5% (n = 410,000); in the data active = activity change below about -60%; inconclusive = no clear call, values can overlap the other calls; inactive = above about -39%
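Two-dose cell screen: HFF monolayers treated with compounds and infected with luciferase-expressing HCMV at 1 PFU/cell, 72 h at 37C, then lysed for luciferase measurement.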
Sm TGR inh – blocks Schistosoma mansoni thioredoxin glutathione reductase | Q962Y6 | purified TGR, DTNB reduction, TNB absorbance 405 nm | Potency, µM (highest dose often 114 µM), actives largely listed as inhibitors | actives 3% (n = 360,000) | AID 485364; also: nearly all actives have a fitted effect of over 60% in size
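TGR 20 nM + NADPH 100 uM (dispensed conc.), cpd preinc 15 min RT; start with NADPH (500 uM addition) then DTNB (15 mM addition). Kinetic TNB absorbance, 405 nm filter. Four-parameter Hill fit across titration.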
HCV inhibitor – inhibitors of hepatitis C virus infection; Huh7.5.1 HCVcc-Cre infection, luciferase reporter, 44 h; Potency, µM (doses to about 41.8 µM), most hits filed as inhibitors; actives 3.4% (n = 340,000); AID 651820
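Whole-lifecycle infectious HCVcc-Cre system; cells 1,000/well, compound then virus (~0.5 moi) added 4 h after plating, 44 h culture. Luciferase read 15 sec following 15 min substrate incubation, room temp.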
A number is an active result; – = inactive; ? = inconclusive; · = no result given; ! = not confirmed by another sample; [ ] = dose if it differs, or a comment. Unless noted, calls follow the shape of the dose curve; as a rule, active = well fitted curve in the direction sought with a large enough effect; inconclusive = small, poorly fitted or top-dose-only effect, or another doubt; inactive = no such curve, though single readings can be large; an effect the other way counts as inactive or inconclusive.

SMILES | FMDV inh | Vaccinia Venus | VACV mCherry inh | HCMV antiviral | Sm TGR inh | HCV inhibitor
Oc1ccc(Cl)cc1/C=C/c1ccc2cccc(O)c2n1 | – | – | ? | – | · | ?
Cc1cc(C)c2[nH]c(=O)c(C(c3nnnn3Cc3ccc4c(c3)OCO4)N3CCCCC3)cc2c1 (stereo not given) | – | – | · | – | ? | –
CC(=O)N1c2ccc(S(=O)(=O)NCC3CCC(C(=O)Nc4cccc(F)c4)CC3)cc2CC1C (stereo not given) | 20µM | ? | – | -76.7 | – | ·
Cc1cc(N2CCN(C/C=C/c3ccccc3)CC2)n2ncnc2n1 | · | – | – | -91.3 | – | ?
CCC1CCCCN1CCCNC(=O)c1cn(CC)c2ccc(S(=O)(=O)N(C)C3CCCCC3)cc2c1=O (stereo not given) | – | – | – | -69.1! | – | ?
O=C(CN1C(=O)C2C3C=CC(C3)C2C1=O)NCc1ccco1 (stereo not given) | – | – | · | – | – | –
CCN(CC)CCCNC(=O)c1cn(CC(C)C)c(=O)c2c1c1ccccc1n2C | – | – | – | – | ? | –
Cn1c(=O)c2[nH]c(NN=Cc3ccccc3)nc2n(C)c1=O | – | – | – | – | · | –
Cc1ncoc1C(=O)Nc1ccccc1-c1ccccc1 | – | · | · | – | 1µM | –
O=C(CCNc1ccccc1)c1ccc2c(c1)OCO2 | – | – | – | – | 2.2µM | –
O=C1CC(c2ccco2)CC(O)=C1C=NCC1CCNCC1 (stereo not given) | – | – | – | – | ? | –
Cc1nnc(Nc2ccc(O)cc2)[nH]c1=O | – | – | – | – | · | 14.1µM
N/C(=N\OC(=O)c1cccc(Br)c1)c1ccncc1 | – | – | – | – | – | –
COc1cc(CC2C(=O)Nc3ccccc32)cc(C)c1O (stereo not given) | – | – | – | – | 40µM | –
c1ccc(CNc2c3c(nc4ccccc24)CCC3)cc1 | ? | – | – | ? | – | ?
COc1ccccc1-c1nc(SCC(=O)N2CCOCC2)n[nH]1 | – | – | – | – | – | –
CC(NC(=O)c1cccs1)c1ccc2c(c1)OCO2 (stereo not given) | – | – | – | – | – | –
CCCn1c(CN2CCCCC2C)nc2c1c(=O)n(C)c(=O)n2C (stereo not given) | – | – | – | – | – | –
CC1=NN(c2nc(-c3ccc(C)cc3)cs2)C(=O)C1N=Nc1ccccc1O (stereo not given) | – | – | – | -101.6 | – | 10µM
O=C(c1noc2c1CCCCC2)N1CCN(c2cccc(Cl)c2)CC1 | – | – | – | ? | – | ·
CCOc1ccccc1CNC(=O)c1cc2occc2n1C | – | – | ? | – | ? | –
CCN(CC)C(=O)c1cc(Cl)ccc1NC(=O)c1ccco1 | – | – | – | – | – | –
CCCNc1nc2c(c(=O)n(C)c(=O)n2C)n1CCCc1ccccc1 | ? | · | · | – | – | ?
Cn1c(=O)c2c(-c3ccccc3Cl)n(Cc3ccc(Cl)cc3)cc2n(C)c1=O | – | – | – | – | – | ·
O=C(O)c1cc(Cl)c2c(c1)[C@@H]1C=CC[C@@H]1[C@H](c1ccc(S(=O)(=O)N3CCOCC3)cc1)N2 | – | – | – | · | 14.1µM | ?
SMILES | FMDV inh | Vaccinia Venus | VACV mCherry inh | HCMV antiviral | Sm TGR inh | HCV inhibitor
COc1ccc(NC(=O)CSC2CC(=O)N(c3ccc4c(c3)OCCO4)C2=O)cc1 (stereo not given) | – | · | · | – | 44.7µM | –
COc1ccccc1CC(=O)Nc1ccc2c(c1)OC1(CCCC1)O2 | – | – | ? | – | · | 12.6µM
Cc1ccc(NC(=O)/C(CN(C)C)=N\O)cc1 | – | – | – | – | – | –
Fc1ccc(-n2ncc3c(Nc4cccc(Cl)c4)ncnc32)cc1 | – | – | – | -65.6 | – | ·
O=C(Nc1ccc(OC(F)(F)F)cc1)C1CCN(S(=O)(=O)c2cccs2)CC1 | ? | ? | ? | -88 | – | ·
COc1ccc(C)cc1S(=O)(=O)N1CCN(C(=O)c2ncoc2-c2ccc(C)cc2)CC1 | – | – | – | -69.7 | – | –
COc1ccccc1/C=C/C=N/n1c(COc2ccccc2)n[nH]c1=S | – | · | · | – | – | –
COc1ccccc1CNC(=O)COC(=O)C1CC1 | – | · | · | – | – | –
COc1ccc(CCN(C)Cc2cccc3ccccc23)cc1OC | – | · | · | – | – | –
CC(C)c1ccc(S(=O)(=O)/N=C2\C=C(NS(=O)(=O)c3ccccc3)C(=O)c3ccccc32)cc1 | – | – | ? | – | ? | –
CCOc1ccc(-n2c(=O)[nH]cc(C(=O)N3CCCc4ccccc43)c2=O)cc1 | – | – | – | – | – | –
Cc1ccc(S(=O)(=O)N(Cc2cccnc2)Cc2cc3ccccc3[nH]c2=O)cc1 | – | – | – | -62 | – | –
COc1cc(C(O)c2nc(-c3ccccc3C)cs2)ccc1F (stereo not given) | – | – | – | – | · | ·
O=C(Cc1cccs1)N1CCC(c2nc3c(nnn3Cc3ccc(F)cc3)c(=O)[nH]2)CC1 | – | · | · | -95 | – | –
Cc1ccc(S(=O)(=O)N2CCOCC2)cc1NC(=O)Cn1nc(C)c([N+](=O)[O-])c1C | – | – | – | ? | – | ?
CCCN(CCC)CCCNC(=O)c1cc2c(-c3ccc(Cl)cc3)nn(C)c2s1 | – | – | ? | -89.3 | – | ·
Oc1c(N=Nc2nn[nH]n2)ccc2ccccc12 | ? | ? | ? | -85.0 | · | ·
O=C(NCc1ccc(F)cc1)c1ccccc1OCc1ccccc1 | ? | – | – | -63.4 | – | –
Cc1ccc(Cl)cc1NC(=O)COC(=O)CSc1ccccc1 | – | – | – | – | · | –
Cc1ccc(S(=O)(=O)NCCC2=CCCCC2)cc1C(N)=O | – | · | · | -74.9 | – | ?
Nc1ccc2cc3[nH]c4cc(N)ccc4c3nc2c1 | – | – | ? | -98.5 | · | 1.58µM
CS(=O)(=O)N1CCc2cc(C(=O)Nc3ccc(COCC(F)(F)F)cc3)ccc21 | ? | · | · | ? | – | 11µM
COc1ccc(OC)c(NC(=O)Cc2nn(C)c(=O)c3ccccc23)c1 | ? | – | – | ? | – | –
Oc1ccccc1CNc1cnc2ccccc2c1 | – | – | – | – | – | ?
COC(=O)CCCn1c(-c2ccc(C)cc2)c(C)n2c3c(=O)n(C)c(=O)n(C)c3nc12 | ? | – | – | – | – | ·
COCCNCC(=O)Nc1ccc(OC(F)(F)F)cc1 | – | – | – | – | – | –
CC(C)(C)C(=O)Nc1cc2nn(-c3ccccc3)nc2cc1Cl | 50µM | – | – | -88 | – | –
CC(C)(C)NC(=S)N1CCC2CC1c1cc(-c3ccc4c(c3)OCO4)ccc12 (stereo not given) | – | – | – | – | · | ·
COc1cccc(CN2CCN(C3CCN(c4ccccc4F)CC3)CC2CCO)c1 (stereo not given) | – | – | – | – | 22µM | –
CC1CCc2c(nc3sc4c(c3c2N)CCCC4)C1 (stereo not given) | – | ? | – | ? | – | 11µM

Screening results from PubChem BioAssay.
